# A number with no mark means an inactive call. Results filed as inconclusive are left out. Entries that show only a call come without a potency. Activity calls are given as the source filed them. Unless noted, the call rests on the fitted dose curve; in most records, active means well fitted curve in the direction sought with a large enough effect in the repeat runs; inconclusive means weak or mixed curves; inactive means no such curve, though single readings can be large; an effect the other way counts as inactive or inconclusive.
# Columns and labels:
# [1] = qHTS RealTime-Glo MT Cell Viability Assay in HEK293 cells - 0 hour (AID 1224880); further: top concentration of the series differs between compounds; nearly all actives have a fitted effect of over 45% in size
# Summary of the method: (§1)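 HEK293 + NanoLuc + prosubstrate, 600 cells/well; 5 h, 37 C/5% CO2; compound 23 nL in DMSO by pintool; 37 C; luminescence read at 0, 8, 16, 24, 32 and 40 h time points.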
# [2] = A CellTox Green Cytotoxicity Assay to monitor cytotoxicity in HepG2 cells - 0 hour (AID 1224882); further: nearly all actives have a fitted effect of over 35% in size
# Summary of the method: (§2)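 Measurements at 0, 8, 16, 24, 32 and 40 h of treatment captured CellTox Green fluorescence in HepG2 cells that had been co-plated with reagent and preincubated 5 h at 37 C/5% CO2.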
# [3] = A CellTox Green Cytotoxicity Assay to monitor cytotoxicity in HEK293 cells - 8 hour (AID 1224884); further: nearly all actives have a fitted effect of over 35% in size
# Summary of the method: (§3)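 Tox21 screen in HEK293: membrane-impermeant cyanine dye fluoresces on binding dead-cell DNA; compound pinned 5 h post-seeding, plates held at 37 C, signal read repeatedly through 40 h.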
# [4] = qHTS RealTime-Glo MT Cell Viability Assay in HepG2 cells - 16 hour (AID 1224885); further: nearly all actives have a fitted effect of over 50% in size
# Summary of the method: (§4)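 Cell number in HepG2 cultures estimated from NanoLuc luminescence generated by metabolic reduction of a prosubstrate by living cells. The homogeneous, nonlytic format allowed repeated reads at 0, 8, 16, 24, 32 and 40 h of compound exposure.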
# [5] = qHTS RealTime-Glo MT Cell Viability Assay in HEK293 cells - 8 hour (AID 1224887); further: nearly all actives have a fitted effect of over 50% in size; further: potency means the concentration at half of the fitted maximal effect
# Summary of the method: as §1
# [6] = qHTS RealTime-Glo MT Cell Viability Assay in HepG2 cells - 0 hour (AID 1224889); further: nearly all actives have a fitted effect of over 50% in size
# Summary of the method: as §4
# [7] = A CellTox Green Cytotoxicity Assay to monitor cytotoxicity in HepG2 cells - 8 hour (AID 1224890); further: nearly all actives have a fitted effect of over 45% in size
# Summary of the method: as §2
# [8] = qHTS assay to identify small molecule antagonists of the estrogen receptor alpha (ER-alpha) signaling pathway using the BG1 cell line in the presence of 0.1 nM 17-beta-estradiol - cell viability counter screen (AID 1259241); further: nearly all actives have a fitted effect of over 40% in size
# Summary of the method: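 Viability in VM7Luc4E2 cells after 22 hr compound exposure under 0.1 nM 17beta-estradiol stimulation, by CellTiter-Fluor.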
# [9] = qHTS assay to identify small molecule antagonists of the androgen receptor (AR) signaling pathway using the MDA cell line in the presence of 0.5 nM R1881 - cell viability counter screen (AID 1259242); further: nearly all actives have a fitted effect of over 45% in size; further: potency means the concentration at half of the fitted maximal effect
# Summary of the method: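 Concentration-response screen of compounds for toxicity in MDA-kb2 reporter cells: 16 hr at 37C with 0.5 nM R1881, endpoint live-cell protease fluorescence measured in the reporter wells.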
# [10] = target: Estrogen receptor (Homo sapiens) (UniProt P03372); experiment: qHTS assay to identify small molecule antagonists of the estrogen receptor alpha (ER-alpha) signaling pathway using the BG1 cell line in the presence of 0.1 nM 17-beta-estradiol (AID 1259244); further: nearly all actives have a fitted effect of over 50% in size; further: potency means the concentration at half of the fitted maximal effect
# Summary of the method: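 Compounds were tested against 0.1 nM (final) 17beta-estradiol in VM7Luc4E2 cells, which express full-length ER-alpha and an ERE-luciferase reporter; luminescence was recorded following 22 h exposure.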
# [11] = qHTS assay to identify small molecule HDAC inhibitors (AID 1259364); further: potency means the concentration at half of the fitted maximal effect;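 further: wild-type HCT-116 cells with endogenous class I/II HDAC activity; nearly all actives have a fitted effect of over 45% in size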
# Summary of the method: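 Screening used wild-type human colon HCT-116 cells incubated overnight, dosed with compounds for 2 hours, and assayed with a homogeneous luminogenic HDAC I/II reagent for 30 minutes at room temperature.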
# [12] = qHTS assay to identify small molecule HDAC inhibitors - cell viability counter screen (AID 1259365)
# Summary of the method: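 Cytotoxicity was gauged in wild-type HCT-116 cells after a brief 2hr treatment with DMSO-dissolved compounds at 37C and 5% CO2, using CellTiter-Glo luminescence developed for 30min at room temperature.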
# [13] = qHTS assay to identify small molecule agonists of the sonic hedgehog signaling (Shh) pathway - cell viability counter screen (AID 1259366); further: nearly all actives have a fitted effect of over 50% in size; further: potency means the concentration at half of the fitted maximal effect
# Summary of the method: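 Stable Gli1-Luc NIH/3T3 clone, 2,000 cells/well. Compound exposure 24hr at 37C. Read-out: CellTiter-Fluor fluorescence.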
# [14] = qHTS assay to identify small molecule antagonists of the sonic hedgehog signaling (Shh) pathway - cell viability counter screen (AID 1259367); further: nearly all actives have a fitted effect of over 55% in size; further: potency means the concentration at half of the fitted maximal effect
# Summary of the method: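 Fluorescence read-out (CellTiter-Fluor, 1 hr at 37C) taken after 23 hr compound treatment of 3T3 Gli1-Luc cells stimulated with conditioned medium. Cells were seeded at 2,000 per well and pre-incubated 4 hr.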
# [15] = A CellTox Green Cytotoxicity Assay to monitor cytotoxicity in HEK293 cells - 32 hour (AID 1224881); further: nearly all actives have a fitted effect of over 40% in size
# Summary of the method: as §3
# [16] = A CellTox Green Cytotoxicity Assay to monitor cytotoxicity in HepG2 cells - 32 hour (AID 1224883); further: nearly all actives have a fitted effect of over 50% in size
# Summary of the method: as §2
# [17] = A CellTox Green Cytotoxicity Assay to monitor cytotoxicity in HEK293 cells - 16 hour (AID 1224888); further: nearly all actives have a fitted effect of over 35% in size
# Summary of the method: as §3
# [18] = qHTS assay to identify small molecule phospholipidosis (PLD) inducers (AID 1259344; active means well fitted curve in the direction sought with a large enough effect; an effect the other way counts as inactive or inconclusive)
# Summary of the method: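 Read-out is LipidTOX Red fluorescence (ex 595/em 615) imaged in HepG2 cells after 24 h compound exposure at 37 C, with Hoechst nuclear counterstain (ex 352/em 461) allowing per-cell normalisation.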
# [19] = qHTS RealTime-Glo MT Cell Viability Assay in HEK293 cells - 24 hour (AID 1224886); further: nearly all actives have a fitted effect of over 50% in size; further: potency means the concentration at half of the fitted maximal effect
# Summary of the method: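 Homogeneous bioluminescent viability format in HEK293 cells (600 cells/well). Following 5 h at 37 C/5% CO2, 23 nL compound was pintooled; the signal was measured repeatedly during 40 h incubation.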
# [20] = target: Androgen receptor (Homo sapiens) (UniProt P10275); experiment: qHTS assay to identify small molecule antagonists of the androgen receptor (AR) signaling pathway using the MDA cell line in the presence of 0.5 nM R1881 (AID 1259243); further: nearly all actives have a fitted effect of over 50% in size; further: potency means the concentration at half of the fitted maximal effect
# Summary of the method: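 With R1881 held at 0.5 nM (final), compound effects on MMTV-luciferase expression in MDA-kb2 cells were scored by luminescence after a 16 hr, 37C incubation.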
# Estrogen receptor (Homo sapiens), sequence (P03372 whole entry, looked up): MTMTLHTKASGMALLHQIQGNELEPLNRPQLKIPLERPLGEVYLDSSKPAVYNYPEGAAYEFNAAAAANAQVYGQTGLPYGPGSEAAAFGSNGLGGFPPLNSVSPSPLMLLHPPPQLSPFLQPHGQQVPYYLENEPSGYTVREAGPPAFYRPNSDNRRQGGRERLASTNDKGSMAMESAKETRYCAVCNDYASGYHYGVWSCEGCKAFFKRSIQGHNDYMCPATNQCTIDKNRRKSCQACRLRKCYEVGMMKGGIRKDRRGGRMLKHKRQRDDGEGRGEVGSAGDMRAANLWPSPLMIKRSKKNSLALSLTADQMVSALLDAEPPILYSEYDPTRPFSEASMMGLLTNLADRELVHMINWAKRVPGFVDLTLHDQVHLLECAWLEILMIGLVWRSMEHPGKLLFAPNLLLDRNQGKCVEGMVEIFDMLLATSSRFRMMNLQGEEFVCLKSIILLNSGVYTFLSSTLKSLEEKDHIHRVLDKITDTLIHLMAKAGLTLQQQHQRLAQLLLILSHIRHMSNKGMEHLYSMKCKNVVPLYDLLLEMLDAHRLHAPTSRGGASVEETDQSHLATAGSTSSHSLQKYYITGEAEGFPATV
# Androgen receptor (Homo sapiens), sequence (P10275 whole entry, looked up): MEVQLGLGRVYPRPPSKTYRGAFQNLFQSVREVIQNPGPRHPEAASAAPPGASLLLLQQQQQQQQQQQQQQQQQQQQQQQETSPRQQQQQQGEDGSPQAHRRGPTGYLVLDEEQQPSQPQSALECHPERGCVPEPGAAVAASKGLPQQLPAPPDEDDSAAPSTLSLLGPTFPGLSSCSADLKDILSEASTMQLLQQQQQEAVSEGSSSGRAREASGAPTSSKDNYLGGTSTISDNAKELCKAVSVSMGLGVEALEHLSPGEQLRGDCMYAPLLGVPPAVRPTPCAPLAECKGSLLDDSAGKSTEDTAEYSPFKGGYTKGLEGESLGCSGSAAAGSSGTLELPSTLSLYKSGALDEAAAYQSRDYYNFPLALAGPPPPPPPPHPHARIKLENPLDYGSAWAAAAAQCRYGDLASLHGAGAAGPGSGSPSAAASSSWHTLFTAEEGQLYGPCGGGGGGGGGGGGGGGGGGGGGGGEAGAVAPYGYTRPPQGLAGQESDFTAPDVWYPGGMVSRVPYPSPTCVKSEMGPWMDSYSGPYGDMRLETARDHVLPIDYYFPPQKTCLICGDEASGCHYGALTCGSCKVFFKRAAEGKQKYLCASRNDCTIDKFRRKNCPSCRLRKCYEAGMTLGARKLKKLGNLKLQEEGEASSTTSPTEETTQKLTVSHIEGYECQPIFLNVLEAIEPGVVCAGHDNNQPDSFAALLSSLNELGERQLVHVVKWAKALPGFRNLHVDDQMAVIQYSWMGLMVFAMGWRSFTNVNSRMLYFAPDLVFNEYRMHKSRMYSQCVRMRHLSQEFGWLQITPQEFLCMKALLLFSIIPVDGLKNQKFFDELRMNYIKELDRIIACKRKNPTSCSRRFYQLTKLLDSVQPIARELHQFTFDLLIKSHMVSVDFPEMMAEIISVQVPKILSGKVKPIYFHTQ
compound,measurement,setting,value
OC/C(Br)=C(\Br)CO,Potency,[1],inactive
same,Potency,[2],inactive
same,Potency,[3],inactive
same,Potency,[4],inactive
same,Potency,[5],inactive
same,Potency,[6],inactive
same,Potency,[7],inactive
same,Potency,[8],inactive
same,Potency,[9],inactive
same,Potency,[10],inactive
same,Potency,[11],inactive
same,Potency,[12],inactive
same,Potency,[13],inactive
same,Potency,[14],inactive
CCCCCC=CCC=CCCCCCCCC(=O)OCC,Potency,[15],inactive
same,Potency,[2],inactive
same,Potency,[16],inactive
same,Potency,[3],inactive
same,Potency,[4],inactive
same,Potency,[5],inactive
same,Potency,[17],inactive
same,Potency,[6],inactive
same,Potency,[7],inactive
same,Potency,[8],inactive
same,Potency,[9],inactive
same,Potency,[10],inactive
same,outcome,[18],inactive
same,Potency,[11],inactive
same,Potency,[12],inactive
same,Potency,[13],inactive
same,Potency,[14],inactive
CC1=C(/C=C/C(C)=C\C=C\C(C)=C\C(=O)O)C(C)(C)CCC1,Potency,[2],inactive
same,Potency,[3],inactive
same,Potency,[19],inactive
same,Potency,[5],inactive
same,Potency,[17],inactive
same,Potency,[6],inactive
same,Potency,[7],inactive
same,Potency,[8],inactive
same,Potency,[9],inactive
same,Potency,[11],inactive
same,Potency,[12],inactive
COC(=O)Nc1nc2ccc(C(=O)c3cccs3)cc2[nH]1,Potency,[2],inactive
same,Potency,[3],inactive
same,Potency,[6],inactive
same,Potency,[7],inactive
same,Potency,[8],inactive
same,Potency,[9],inactive
same,outcome,[18],inactive
same,Potency,[11],11.9 µM (active)
same,Potency,[12],inactive
same,Potency,[13],inactive
CC(C)(CCl)c1ccccc1,Potency,[15],inactive
same,Potency,[2],inactive
same,Potency,[3],inactive
same,Potency,[4],inactive
same,Potency,[19],inactive
same,Potency,[5],inactive
same,Potency,[17],inactive
same,Potency,[6],inactive
same,Potency,[8],inactive
same,Potency,[9],inactive
same,Potency,[10],inactive
same,Potency,[11],inactive
same,Potency,[12],inactive
same,Potency,[13],inactive
same,Potency,[14],inactive
CO/N=C1\CN(c2nc3c(cc2F)c(=O)c(C(=O)O)cn3C2CC2)CC1CN (centres undefined),Potency,[15],inactive
same,Potency,[16],inactive
same,Potency,[3],inactive
same,Potency,[4],inactive
same,Potency,[19],inactive
same,Potency,[5],inactive
same,Potency,[17],inactive
same,Potency,[6],inactive
same,Potency,[7],inactive
same,Potency,[8],inactive
same,Potency,[9],inactive
same,outcome,[18],inactive
same,Potency,[11],inactive
same,Potency,[12],inactive
same,Potency,[14],inactive
Oc1cc(O)c(Cl)cc1Cl,Potency,[15],inactive
same,Potency,[2],inactive
same,Potency,[3],inactive
same,Potency,[4],inactive
same,Potency,[19],inactive
same,Potency,[5],inactive
same,Potency,[17],inactive
same,Potency,[6],inactive
same,Potency,[7],inactive
same,Potency,[8],inactive
same,Potency,[9],inactive
same,Potency,[10],inactive
same,Potency,[11],inactive
same,Potency,[12],inactive
same,Potency,[13],inactive
same,Potency,[14],inactive
O=C(N[C@@H](c1ccccc1)[C@@H]1CCCCN1)c1cccc(C(F)(F)F)c1Cl,Potency,[2],inactive
same,Potency,[3],inactive
same,Potency,[19],24.5 µM (active)
same,Potency,[17],inactive
same,Potency,[6],inactive
same,Potency,[7],inactive
same,Potency,[8],inactive
same,Potency,[11],inactive
same,Potency,[12],inactive
same,Potency,[13],30.6 µM (active)
same,Potency,[14],54.5 µM (active)
O=[N+]([O-])c1cccc(S(=O)(=O)NCCNS(=O)(=O)c2cccc([N+](=O)[O-])c2)c1,Potency,[15],inactive
same,Potency,[2],inactive
same,Potency,[3],inactive
same,Potency,[4],inactive
same,Potency,[19],inactive
same,Potency,[5],inactive
same,Potency,[17],inactive
same,Potency,[6],inactive
same,Potency,[7],inactive
same,Potency,[8],inactive
same,Potency,[9],inactive
same,Potency,[20],inactive
same,Potency,[10],inactive
same,outcome,[18],inactive
same,Potency,[11],inactive
same,Potency,[12],inactive
same,Potency,[13],inactive
same,Potency,[14],inactive
c1cc[c]([Bi]([c]2ccccc2)[c]2ccccc2)cc1,Potency,[15],inactive
same,Potency,[2],inactive
same,Potency,[3],inactive
same,Potency,[4],inactive
same,Potency,[5],inactive
same,Potency,[17],inactive
same,Potency,[6],inactive
same,Potency,[7],inactive
same,Potency,[8],inactive
same,Potency,[9],inactive
same,Potency,[10],inactive
same,Potency,[11],inactive
same,Potency,[12],inactive
Cc1cc2nc3ccc(=[N+](C)C)cc-3sc2cc1N,Potency,[2],inactive
same,Potency,[16],inactive
same,Potency,[3],inactive
same,Potency,[19],2.68 µM (active)
same,Potency,[5],1.9 µM (active)
same,Potency,[17],inactive
same,Potency,[6],inactive
same,Potency,[9],2.66 µM (active)
same,Potency,[20],1.5 µM (active)
same,Potency,[10],26.6 µM (active)
same,PLD induction,[18],-3.22% [at 0.306 µM]
same,Potency,[11],10.6 µM (active)
same,Potency,[13],9.44 µM (active)
same,Potency,[14],inactive
CCCCCCOC(=O)CCCCCCCC(=O)OCCCCCC,Potency,[2],inactive
same,Potency,[16],inactive
same,Potency,[3],inactive
same,Potency,[4],inactive
same,Potency,[19],inactive
same,Potency,[5],inactive
same,Potency,[17],inactive
same,Potency,[6],inactive
same,Potency,[7],inactive
same,Potency,[8],inactive
same,Potency,[9],inactive
same,Potency,[11],inactive
same,Potency,[12],inactive
same,Potency,[13],inactive
same,Potency,[14],inactive
Cc1ccnc2ccccc12,Potency,[2],inactive
same,Potency,[16],inactive
same,Potency,[3],inactive
same,Potency,[4],inactive
same,Potency,[19],inactive
same,Potency,[5],inactive
same,Potency,[17],inactive
same,Potency,[6],inactive
same,Potency,[7],inactive
same,Potency,[8],inactive
same,Potency,[9],inactive
same,Potency,[10],inactive
same,Potency,[11],inactive
same,Potency,[12],inactive
same,Potency,[13],inactive

# From PubChem BioAssay (Tox21)
